Sampled rows, rich in hits. Any-hit rate of the full collection: about 2.4%.
M1 ag parental – counter-screen for M1 agonists: effect in parental CHO-K1 cells. hit rate 0.48% among 360,000. Fluo-8 calcium fluorescence; scaled to maximal ATP response, vehicle zero. AID 602248, 2012. activation, % at 3 µM; in the data active means activation above about 15%;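 further: untransfected CHO-K1 host cells lacking M1 receptor as counterscreen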
M1 antag – human M1 muscarinic receptor antagonists, primary screen, CHO-K1 cells, Fluo-8 calcium fluorescence, 1536-well; Muscarinic acetylcholine receptor M1 (Homo sapiens), P11229; CHO-K1 hM1, ACh EC80 antagonist; inhibition, % at 3 µM; hit rate 1.3% among 360,000;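 active means percent inhibition above its own plate's cutoff, namely the mean of that plate's compound wells plus 3 SD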;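 further: peak over basal fluorescence ratio during 140 s after agonist addition; 0% = ACh EC80 plus DMSO and 100% = DMSO alone without agonist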
Target sequence (P11229 whole entry, looked up): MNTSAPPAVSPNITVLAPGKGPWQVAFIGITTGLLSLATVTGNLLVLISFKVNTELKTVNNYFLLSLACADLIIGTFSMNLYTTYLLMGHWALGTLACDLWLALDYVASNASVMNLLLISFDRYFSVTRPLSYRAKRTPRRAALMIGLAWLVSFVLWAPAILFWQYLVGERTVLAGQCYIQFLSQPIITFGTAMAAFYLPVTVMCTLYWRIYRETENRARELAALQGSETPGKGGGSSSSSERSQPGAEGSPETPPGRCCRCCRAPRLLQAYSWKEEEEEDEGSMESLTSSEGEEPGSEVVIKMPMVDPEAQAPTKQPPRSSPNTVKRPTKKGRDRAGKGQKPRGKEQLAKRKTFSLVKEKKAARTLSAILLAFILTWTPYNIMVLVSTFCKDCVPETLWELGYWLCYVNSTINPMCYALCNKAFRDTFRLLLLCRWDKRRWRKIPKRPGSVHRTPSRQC
CHRM1 PAM – human M1 muscarinic receptor positive allosteric modulators, primary screen, CHO-K1 cells, Fluo-8 calcium fluorescence, 1536-well; Muscarinic acetylcholine receptor M1 (Homo sapiens), P11229; CHO-K1 hM1, ACh EC20; 0% = ACh EC20, 100% = maximal ACh; activation, % at 3 µM; hit rate 0.088% among 360,000; AID 588819, 2011; in the data active means activation above about 19%, passing the limit was not always enough
CHO-K1 Ca PAM – nonselective calcium activators in parental CHO-K1 cells, primary screen, counter-screen for M1 PAM project, cell-based, Fluo-8 calcium fluorescence, full deck, 1536-well; ATP EC20; 0% at ATP EC20, 100% at ATP max; activation, % at 3 µM; hit rate 0.02% among 360,000; AID 602247, 2012;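 active means activation above the run cutoff, the mean activation of all test compounds plus 3 SD, cut at about 40% in these data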;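 further: peak over basal fluorescence ratio in a 140 s read after ATP addition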
CHO-K1 Ca antag – M1 antagonist counterscreen hit in parental CHO-K1 cells. ATP-induced calcium, Fluo-8 fluorescence. inhibition, % at 3 µM. hit rate 0.6% among 360,000. AID 602250;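 active means inhibition above a per-plate cutoff, the plate's mean sample inhibition plus 3 SD, cut at about 24% in these data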;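 further: 0% = DMSO plus EC80 ATP and 100% = DMSO alone without ATP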
CHRM1 agonist – human M1 muscarinic receptor agonists, primary screen, Fluo-8 calcium fluorescence, CHO-K1 cells, HTS. CHO-K1 hM1, agonist mode; 0% DMSO, 100% acetylcholine EC100. activation, % at 3 µM. hit rate 0.33% among 360,000. AID 588814, 2011;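 active means activation above the run's mean compound activation plus 3 SD, cut at about 16% in these data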;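 further: peak over basal fluorescence ratio within a 140 s kinetic read after compound addition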
* = called active by the depositor; / = no result given.

SMILES	M1 ag parental	M1 antag	CHRM1 PAM	CHO-K1 Ca PAM	CHO-K1 Ca antag	CHRM1 agonist
CC(C)(C)NC(=O)CN(C(=O)CCC(=O)Nc1nccs1)c1ccccc1F	1	-18	11	21	-14	-1
CNc1nc(NCc2ccccc2)c2sccc2n1	6	8	-4	-9	-5	2
CN(C)S(=O)(=O)c1ccc(C(=O)Nc2nc(-c3cc4ccccc4o3)cs2)cc1	4	24*	-12	2	10	1
Cc1c(N=CN2CCOCC2)c(=O)n(C)c(=O)n1C	17*	-7	6	3	1	0
COc1ccc(NC(=O)N(C)[C@H]2C[C@H]3c4[nH]c5ccccc5c4CCN3C(=O)[C@H]2CO)cc1	0	-5	0	-1	5	-4
CCCC1c2ccc(C)n2CCN1C(=O)Nc1ccc(F)cc1 (stereo not drawn)	2	-13	10	1	2	-1
O=C(CN(C(=O)CCC(=O)Nc1ccccn1)c1cccc(F)c1)NCc1ccco1	9	-2	8	4	-5	-4
Cc1onc(-c2c(Cl)cccc2Cl)c1C(=O)N1CCc2ccccc2C1	0	41*	-23	20	-10	-6
O=C(N/N=C/c1ccc(F)cc1)c1sccc1OCc1ccc(F)cc1	3	-13	7	45*	-19	2
O=C(COc1ccc(Cl)cc1)NNC(=O)CSc1nncs1	1	-10	11	13	-17	-6
COc1ccc(OC)c(S(=O)(=O)N2CCN(C(=O)c3ccco3)CC2)c1	0	-23	18	0	-7	-2
Fc1ccccc1C1c2[nH]c3ccccc3c2CCN1Cc1cccn1-c1ncccn1 (stereo not drawn)	4	13	-15	0	7	-8
CCOC(=O)CCCCCCCCC(=O)Nc1ccc(-n2[nH]c(=O)cc2C)cc1	10	-9	-2	8	-19	20*
CCOC(=O)C1=CCN(S(=O)(=O)c2ccccc2[N+](=O)[O-])C1c1ccc(C)cc1 (stereo not drawn)	1	3	0	12	2	-8
O=C(Cn1nc(C(=O)O)c2ccccc2c1=O)Nc1ccc(Cl)c(S(=O)(=O)N2CCOCC2)c1	0	-9	6	-15	-5	1
N#Cc1ccsc1NC(=O)CN(Cc1ccccc1)Cc1ccccc1	1	-8	9	44*	-19	-8
CN(C)/C=N/C(=S)Nc1cc(Cl)cc(Cl)c1	18*	1	1	4	10	-4
S=C(NCc1ccc(Cl)cc1)Nc1ccncc1	21*	44*	-14	-19	31*	7
Cc1ccc(S(=O)(=O)NC(=O)C2(C)CCN2C(=O)COc2ccc(Cl)cc2)nc1 (stereo not drawn)	0	-18	11	16	-12	-2
COc1ccc(C(=O)NC(=S)Nc2ccc(S(N)(=O)=O)cc2)cc1	0	-8	14	3	5	-9
CCCOc1ccc(F)cc1-c1cc(C(=O)Nc2ccc(C(C)C)cc2)[nH]n1	0	-11	5	-3	10	0
COc1cc2c(cc1OC)CN(C(=O)C(CCSC)NS(=O)(=O)c1ccc(C)cc1)CC2 (stereo not drawn)	1	-19	12	6	-7	-2
CC(C)c1csc(CN2CCC(CO)(Cc3cccc(F)c3)CC2)n1	4	26	-20	-7	2	-8
CCN(CC)CCOC(=O)c1ccc(NC(=O)C2(c3ccccc3)CCCC2)cc1	2	46*	-19	19	-1	-5
Cc1ccc(S(=O)(=O)N2CCOC2CNC(=O)C(=O)NCc2cccnc2)cc1 (stereo not drawn)	2	-3	2	-10	36*	-7
SMILES	M1 ag parental	M1 antag	CHRM1 PAM	CHO-K1 Ca PAM	CHO-K1 Ca antag	CHRM1 agonist
CCN(CC)CCNC(=O)c1ccc(NC(=O)c2cn(-c3ccccc3)nc2-c2cccs2)cc1	2	61*	-28	25	-4	-9
CC1(Cc2ccc(Cl)s2)C(=O)Nc2c(Cl)ccc(Cl)c21 (stereo not drawn)	0	32*	-20	-17	2	-6
N#Cc1cccc2cccc(S(=O)(=O)N3CCOCC3)c12	4	3	4	-12	26*	-4
c1coc(CN(Cc2ccco2)c2ncnc3c2oc2ccccc23)c1	6	37*	-16	17	10	0
O=C(c1cccc2c1-c1ccccc1/C2=N/O)N1CCCCC1	0	-10	5	-7	25*	-2
O=S(=O)(c1ccc(NC(=S)NCc2cccnc2)cc1)N1CCCCC1	10	44*	-17	-6	3	4
O=[N+]([O-])c1ccc(N2CCN(C(=S)Nc3ccc(F)cc3F)CC2)cc1	11	29	-5	-16	24*	-2
O=C(O)CC(SCC(=O)Nc1ccc(Cl)c(S(=O)(=O)N2CCOCC2)c1)C(=O)O (stereo not drawn)	0	-2	-4	4	-11	-5
CCCCNC(=O)c1ccc2nc(CC)c(N(CC)CCN(C)C)n2c1	0	-13	7	2	8	-4
O=C(Cn1cnc2cc([N+](=O)[O-])ccc2c1=O)Nc1cccc(S(=O)(=O)N2CCCCC2)c1	1	-3	3	16	-18	-5
CC(=O)CC1c2ccccc2C=C(c2ccsc2)N1c1ccc(-c2cccs2)cc1 (stereo not drawn)	2	/	/	19	-19	/
O=C(Nc1ccccn1)c1ccc(CN(c2ccccc2)S(=O)(=O)c2ccccc2)cc1	1	1	1	3	0	-12
C/C(=N\O)C(=O)NCc1ccncc1	0	3	-8	-10	25*	-3
CC(=O)Oc1ccc2c(c1)c(C(C)=O)c(C)n2C	0	-3	5	7	-10	-1
O=C(Cc1ccccc1)Nc1ccc(NC(=O)c2cccs2)cc1Cl	2	0	7	5	8	-1
COc1ccc2c(c1OC)C(=O)N1c3ccccc3C(=O)N(c3ccc(F)cc3)C21 (stereo not drawn)	5	25*	-5	21	0	2
CCc1nc(OCC(=O)c2ccccc2)c(C#N)c2c1COC(C)(C)C2	1	6	-4	-7	25*	-4
